Shown are actives, neighbours in structure and some others; about 3.5% of the full set was active somewhere.
BoNT-F LC inh: BoNT/F light chain protease inhibitors, primary screen, biochemical, flow cytometry, MLPCN library. Botulinum neurotoxin type F light chain protease (Clostridium botulinum). Multiplex microsphere protease cleavage assay. inhibition, % at 10 µM. actives 0.22% (n = 360,000); in the data active = inhibition above about 35%, passing the limit was not always enough; inconclusive = no clear call, values can overlap the other calls; note: plate controls were buffer without enzyme for full effect and enzyme alone for no effect
Anthrax LF prot: Bacillus anthracis LF protease inhibitors, primary screen, biochemical, multiplex microsphere, MLPCN library | Lethal factor (Bacillus anthracis), P15917 | multiplex microsphere protease cleavage assay | inhibition, % at 10 µM | actives 0.12% (n = 360,000) | AID 588501, 2011; note: plate controls were buffer without enzyme for full effect and enzyme alone for no effect
Autofluor counter: counter-screen for toxin protease inhibitors: compound fluorescence. compound autofluorescence counterscreen, microsphere flow cytometry; stronger effect = higher value. actives 3.1% (n = 360,000). fluorescence intensity (test concentration not listed); in the data active = fluorescence intensity above about 16000; inconclusive = no clear call, values can overlap the other calls
BoNT A protease: BoNT/A light chain protease inhibitors, primary screen, biochemical, flow cytometry, MLPCN library; Botulinum neurotoxin type A light chain protease (Clostridium botulinum A str. ATCC 3502); multiplex microsphere protease substrate cleavage; inhibition, % at 10 µM; actives 0.17% (n = 360,000); AID 588499, 2011; note: plate controls were buffer without enzyme for full effect and enzyme alone for no effect
The depositor's hits bear a star; u = inconclusive. Cut-off read from the data, not from the text of the source, unless noted: active = inhibition above about 30%; inconclusive = no clear call, values can overlap the other calls; inactive = below that.

SMILES	BoNT-F LC inh	Anthrax LF prot	Autofluor counter	BoNT A protease
CN(CC(=O)O)S(=O)(=O)c1ccc(F)cc1	-9	0	10317	0
CC12CCC(C(=O)N3CCC(Cc4ccccc4)CC3)(C(=O)C1=O)C2(C)C (stereo not drawn)	1	0	2591	0
COC(=O)c1cc(OC)c(OC)cc1NC(=S)N1CCCC(CO)C1 (stereo not drawn)	1	4	22143*	1
COc1ccc(C2CC(C(F)(F)F)n3nc(CO)c(Cl)c3N2)cc1OC (stereo not drawn)	-2	-1	16477*	0
COc1ccc(N2CC(NC(=O)N3CCN(C(=O)c4ccco4)CC3)CC2=O)cc1OC (stereo not drawn)	0	4	5969	1
CN(C)c1ccc(NC(=O)Nc2cccc(Cl)c2)cc1	-20	-11	19659*	2
C=CCSc1nc2c(cc1C#N)CCC2	7	-6	21788*	u
COc1ccc(-c2nn(-c3ccccc3)cc2/C=C2/SC(=S)N(CCC(=O)O)C2=O)c(C)c1	-13	37*	2885	0
CCOc1cc2[nH]c(=S)n(CCCN(CC)CC)c(=O)c2cc1OCC	7	9	8924	0
COc1ccc(/C=C/C(=O)c2ccc[nH]2)c(OC)c1OC	18	5	4382	4
Cc1ccc(NC(=O)c2csc(-c3ccccc3)c2C)cc1	0	2	23926*	0
COC(=O)CCC(=O)NNC(=O)c1cccc(Cl)c1	-7	-2	25239*	-6
CCSc1nnc(NC(=O)c2cccs2)s1	0	2	22159*	1
CCOc1cc(C=NN=C2c3ccccc3-c3ccccc32)ccc1O	-3	-1	3654	-1
COc1ccc(-n2c(C)nc3cc(C(=O)NCCN4CCOCC4)ccc32)cc1	1	1	23270*	u
O=C(Nc1ccccc1)C1Cc2ccccc2CN1C(=O)c1ccco1 (stereo not drawn)	3	14	8551	1
CSc1nc(C(=O)N2CCCC(Nc3ccc(C)c(C)c3)C2)cs1 (stereo not drawn)	-2	2	6264	-1
COc1cc(CNCC(C)C)c(Br)cc1OCC(=O)NCc1ccccc1	-8	-5	16297*	0
N/C(=N\OC(=O)Cc1ccccc1)c1cccnc1	6	-7	20077*	7
CCCn1c(=S)[nH]c2cc(OC)c(OC)cc2c1=O	-2	-1	22976*	-1
O=C(CSc1nc2ccccc2[nH]1)N1CCCCC1	2	3	21788*	2
CC1CCCCC1NC(=O)COc1ncnc2sccc12 (stereo not drawn)	-1	-14	7022	-3
O=C1NC(=O)N(Cc2ccccc2Cl)C(=O)/C1=C/N1CCOCC1	-3	-1	23148*	0
CC1(C)CC(=O)C(C=Nc2ccc(Cl)cn2)=C(O)C1	9	0	4505	0
O=C(N/N=C/C1C(c2ccccc2)C1(Cl)Cl)c1cccc(Br)c1 (stereo not drawn)	5	1	2738	0
SMILES	BoNT-F LC inh	Anthrax LF prot	Autofluor counter	BoNT A protease
CCc1ccc(N2CC(C(=O)Nc3ccc(C)c(S(=O)(=O)N4CCOCC4)c3)CC2=O)cc1 (stereo not drawn)	-6	-11	22656*	-1
COc1ccc(-c2nnc(SCCC(=O)O)n2C)cc1OC	2	2	5130	0
COc1ccc([C@@H]2Sc3cc(OC)ccc3N(CCN(C(C)C)C(C)C)C(=O)[C@H]2OC(C)=O)cc1	5	-4	20962*	3
CCN(CC)C(=O)Cn1c(=O)n(CC(=O)N2CCCCC2)c(=O)c2sccc21	u	u	u	3
CCc1nc2ccccc2n1Cc1ccccc1OC	-4	-3	2792	0
COc1ccc(C(=O)NCc2cccnc2)cc1	-3	1	21373*	-2
CCOC(=O)C1=C(C)OC(N)=C(C(=O)OCC)[C@@]12C(=O)N(CC(N)=O)c1ccccc12	18	-7	4362	1
CCCn1c(SCC(=O)Nc2nnc(CC)s2)nnc1-c1ccco1	u	7	4191	1
Cc1ccc(C2(C)NC(=O)N(CC(=O)NC(=O)NC(C)(C)C)C2=O)cc1 (stereo not drawn)	0	0	5894	-2
CCOC(=O)N1CCN(S(=O)(=O)c2ccc(C)cc2)C1c1ccc(OC)cc1 (stereo not drawn)	3	0	3917	1
CC(NC(=O)c1ccc(CS(=O)(=O)c2ccc(Cl)cc2)o1)c1ccc2c(c1)OCCO2 (stereo not drawn)	-2	-1	20032*	-1
O=C(Cc1ccc(S(=O)(=O)N2CCOCC2)s1)N1CCN(S(=O)(=O)c2cccc([N+](=O)[O-])c2)CC1	11	0	u	2
CC(=O)Nc1sc2c(c1C#N)CCCCC2	-6	-9	23128*	u
O=C(CCl)Nc1ccc(Oc2cnc3ccccc3n2)cc1	5	0	21837*	3
CCOc1ccc(/C=N/NC(=O)c2nnn(-c3nonc3N)c2COc2ccc(F)cc2)cc1	u	-14	3360	-4
Cc1ccc(OCCn2cc(/C=C/C(=O)O)c3ccccc32)cc1	-6	1	3734	0
O=c1[nH]c2ccc(Cl)cc2c(-c2ccccc2)c1N1CCN(CCO)CC1	1	-1	20528*	u
CC1(c2cccc(Br)c2)NC(=O)N(CC(=O)Nc2ccc(F)cc2)C1=O (stereo not drawn)	-8	10	3606	-5
Fc1ccc(COc2ccccc2CNCc2ccncc2)cc1	-21	-3	2435	-1
CCN(c1ccccc1)S(=O)(=O)c1cccc(C(=O)NCC2(N(C)C)CCCCC2)c1	-10	2	8110	-3
COc1ccc2c(COC(=O)[C@@H]3CCCN3S(=O)(=O)c3ccc(Cl)cc3)cc(=O)oc2c1	-3	2	5988	4
Cc1cc([N+](=O)[O-])c2[nH]c(C(=O)N/N=C/c3ccccc3C(=O)O)c(-c3ccccc3)c2c1	-1	2	19535*	1
CCOC(=O)C1CCCN(C(=O)C(=O)c2cn(CC(=O)N3CCOCC3)c3ccccc23)C1 (stereo not drawn)	-98	-7	19022*	-53
O=C(CCCN1C(=O)c2ccccc2C1=O)Nc1ccc(S(=O)(=O)N2CCCCC2)cc1	-14	0	11121	0
O=C(c1ccc(Cl)cc1)c1oc2ccccc2c1CS(=O)(=O)c1ccccc1	1	-4	22160*	0
SMILES	BoNT-F LC inh	Anthrax LF prot	Autofluor counter	BoNT A protease
O=[N+]([O-])c1ccc(Cl)c(/C=N/NC(=S)Nc2ccccc2)c1	-4	-4	16957*	u
Cc1c(NC(=O)c2ccccc2F)c(=O)n(-c2ccccc2)n1C	0	2	16314*	u
CCCCOC(=O)n1c(SCC(=O)N(CC)CC)nc2ccccc21	-7	-12	24831*	-5
O=C(c1cccs1)n1nc(-c2ccccc2)nc1NCc1ccc(F)cc1	-6	-3	25264*	u
Cn1nc(C(F)(F)F)c(C(=O)Nc2ccc(C(F)(F)F)cc2)c1Cl	-8	-12	4378	0
COc1ccc(CCOC(=O)c2ccc(N)c([N+](=O)[O-])c2)cc1	-2	-1	5556	2
NC(=O)CSc1nnc(-c2ccc(S(=O)(=O)N3CCOCC3)cc2)n1CC1CCCO1 (stereo not drawn)	3	-6	22288*	1
CCCOc1ccc(-c2nnc(-c3ccco3)o2)cc1	1	1	21565*	0
